33 compounds from PubChem BioAssay (Tox21) can be followed below.

Inconclusive results are not listed. The source made the active and inactive calls. The call rests on the fitted dose curve; in most records, active means well fitted curve in the direction sought with a large enough effect in the repeat runs; inconclusive means weak or mixed curves; inactive means no such curve, though single readings can be large; an effect the other way counts as inactive or inconclusive.
On the % scale 0 is the no-effect control and ±100 the full control effect.

System in one test: not listed separately
Nature of the test: qHTS assay to identify small molecule antagonists of the estrogen receptor alpha (ER-alpha) signaling pathway using the BG1 cell line - cell viability counter screen (AID 743081).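 Further: compound given together with 17beta-estradiol as the ER stimulus; nearly all actives have a fitted effect of over 45% in size.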 Particulars: BG1Luc4E2 viability, CellTiter-Fluor, 22 h; series mostly up to 70.3 µM; activity change, negative = cytotoxicity: at the top concentration. (In general: Quantitative high-throughput screening tests each substance at several concentrations.)
With `Cc1ccccc1C(=O)N1CC/C(=N\OS(=O)(=O)O)c2ccc(Cl)cc21`, the “activity change, negative = cytotoxicity” value was 13.9% (inactive).

`CCCCCCCC/C=C\CCCCCCCC(=O)OC[C@@H](O)[C@H]1OC[C@H](O)[C@H]1O`: the “activity change, negative = cytotoxicity” value was 8.19% (inactive). Consider `CCCCC(=O)N(C)C`, for which the “activity change, negative = cytotoxicity” value was 4.9% (inactive). Still for that read-out and setting: under `CN(C)CCCNCCC#N` stands 4.75% (inactive); under `C=COCCOCCOC=C`, -0.111% (inactive); under `Cc1ccc(S(=O)(=O)NC(=O)NC2CCCCCCC2)cc1`, -0.16% (inactive). As for `C[N+](C)(C)CC(O)CCl` (stereo not given), the “activity change, negative = cytotoxicity” value is -2.36% [at 95 µM] (inactive).

The target of a further test is Aromatase (Homo sapiens) (UniProt P11511). The experiment in a line: qHTS assay to identify aromatase inhibitors (AID 743083). Further: nearly all actives have a fitted effect of over 55% in size. Particulars: MCF-7 aro ERE, testosterone-driven ERE luciferase, 24 h; series mostly up to 70.3 µM; activity, negative = inhibition: at the top concentration.
Sequence of Aromatase (Homo sapiens) (P11511 whole entry, looked up): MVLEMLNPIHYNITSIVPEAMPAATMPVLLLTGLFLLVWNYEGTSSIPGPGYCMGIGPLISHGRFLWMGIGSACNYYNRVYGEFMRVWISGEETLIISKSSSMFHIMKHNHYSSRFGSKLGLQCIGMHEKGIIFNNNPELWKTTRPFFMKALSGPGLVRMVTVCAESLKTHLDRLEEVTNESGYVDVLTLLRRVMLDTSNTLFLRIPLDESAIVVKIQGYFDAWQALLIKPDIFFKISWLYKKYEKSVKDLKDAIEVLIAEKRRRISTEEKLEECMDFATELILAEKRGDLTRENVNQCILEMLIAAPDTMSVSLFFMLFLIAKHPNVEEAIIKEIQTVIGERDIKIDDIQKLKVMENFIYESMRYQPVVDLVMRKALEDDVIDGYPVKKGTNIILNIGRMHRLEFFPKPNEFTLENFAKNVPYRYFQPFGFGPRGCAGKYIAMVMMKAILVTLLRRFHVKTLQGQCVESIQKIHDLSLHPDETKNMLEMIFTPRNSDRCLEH
`O=C(O)c1ccccc1C(=O)OCc1ccccc1`: the “activity, negative = inhibition” value is 55.5% (inactive). On to `Cc1ccc2c(c1)c1c3n2CCNC3CCC1` (stereo not given), for which the “activity, negative = inhibition” value was 0.929% (inactive). Consider `O=C(O)c1ccccc1C(=O)Nc1ccc(S(=O)(=O)Nc2nccs2)cc1`, for which the “activity, negative = inhibition” value was 7.54% (inactive). `C[C@H](CCC(=O)O)[C@H]1CC[C@H]2[C@@H]3[C@H](O)C[C@@H]4C[C@H](O)CC[C@]4(C)[C@H]3C[C@H](O)[C@]12C`: the outcome was inactive.

As to `CC(CC(=O)O)CC(C)(C)C` (stereo not given), the “activity, negative = inhibition” value was 8.71% (inactive). For `CCCOCCOCCOCCO`, the “activity, negative = inhibition” value is 10.8% (inactive). On to `COc1ccc(/C=N/NC(=O)c2ccncc2)cc1OC`, for which the “activity, negative = inhibition” value is -0.929% (inactive). The same measure, in the same setting: under `C1=C\CC/C=C\CC/1` stands 1.31% [at 95 µM] (inactive). For `O=C(O)/C=C/c1ccccc1`, the compound was called inactive.

`Cn1c(=O)c2c(ncn2CC2OCCO2)n(C)c1=O`: the “activity, negative = inhibition” value was -0.802% (inactive). The same measure, in the same setting: the result for `Nc1ccc(S(=O)(=O)Nc2ccccn2)cc1` reads 5.73% [at 32.5 µM] (inactive). Take `O=S(=O)(O)CCO`: the “activity, negative = inhibition” value was -4.79% [at 95 µM] (inactive). Take `CCN(CCC#N)c1ccccc1`: the “activity, negative = inhibition” value was 16.5% (inactive). Still for that read-out and setting: the result for `CC(=O)OCCCc1ccccc1` reads -1.01% (inactive); that for `CCCCCC(=O)OCC`, 0.0626% (inactive).

As to `COCC(=O)Nc1c(I)c(C(=O)NCC(O)CO)c(I)c(C(=O)N(C)CC(O)CO)c1I` (stereo not given), the “activity, negative = inhibition” value is -5.04% [at 32.5 µM] (inactive).

Turning to `O=C1NC2NC(=O)NC2N1` (stereo not given), the “activity, negative = inhibition” value is 4.91% (inactive). For `COc1cc2c3cc1Oc1cc(ccc1O)C[C@@H]1c4c(cc(OC)c(O)c4Oc4ccc(cc4)C[C@@H]3N(C)CC2)CC[N+]1(C)C`, the “activity, negative = inhibition” value is 3.06% (inactive). In the case of `O=C(O)C(=O)Nc1cccc(-c2nn[nH]n2)c1`, the “activity, negative = inhibition” value was -5.05% (inactive). In the case of `COCCOCCOCCOC`, the “activity, negative = inhibition” value was 11.8% (inactive). On to `CN(C)CCOCCN(C)CCO`, for which the “activity, negative = inhibition” value was 17.4% (inactive).

In the case of `CCc1nccnc1C`, the “activity, negative = inhibition” value was 47.5% (inactive). As for `SCCSCCS`, the “activity, negative = inhibition” value is 12.7% (inactive).

Turning to `CC(=O)c1ccc(OCC(=O)N2CCCCC2)cc1`, the “activity, negative = inhibition” value is 50.9% (inactive).

For `Nc1cc(Cl)cc(S(=O)(=O)O)c1O`, the “activity, negative = inhibition” value was 4.55% [at 95 µM] (inactive).

On to `Cc1ccccc1C(=O)N1CC/C(=N\OS(=O)(=O)O)c2ccc(Cl)cc21`, for which the “activity, negative = inhibition” value was -0.343% (inactive). Take `CCCCCCCC/C=C\CCCCCCCC(=O)OC[C@@H](O)[C@H]1OC[C@H](O)[C@H]1O`: the outcome was inactive. Consider `CCCCC(=O)N(C)C`, for which the “activity, negative = inhibition” value was 11.7% (inactive). As for `CN(C)CCCNCCC#N`, the “activity, negative = inhibition” value is 8.28% (inactive). In the case of `C=COCCOCCOC=C`, the “activity, negative = inhibition” value is 13.9% (inactive).

Turning to `Cc1ccc(S(=O)(=O)NC(=O)NC2CCCCCCC2)cc1`, the “activity, negative = inhibition” value was -0.304% (inactive).

Consider `OC(CCN1CCCCC1)(c1ccccc1)c1ccccc1`, for which the “activity, negative = inhibition” value is -11.8% (inactive). With `C[N+](C)(C)CC(O)CCl` (stereo not given), the “activity, negative = inhibition” value was 13% [at 95 µM] (inactive).
